Shown is part of a subset that was picked to be rich in hits.
TDP-43 rescue = rescues yeast from TDP-43 toxicity; Potency, µM (highest dose often 46.1 µM), hits mostly activators; yeast TDP-43 toxicity rescue, BacTiter-Glo growth, 24 h; AID 1347073; actives 0.45% (n = 45,000); active = well fitted activation curve with a large enough effect; also: nearly all actives have a fitted effect of over 55% in size
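TDP-43-expressing yeast, pregrown in raffinose, seeded at OD600 0.02 in galactose medium with compound for 24 hr at 30 deg C. Growth read by BacTiter-Glo luminescence, so rescue of toxicity appears as activation.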
Of the large screens only hits and unclear results are named; the others gave an inactive call.

CC(C)C(=O)Nc1nc2ccc(S(C)(=O)=O)cc2s1	none
COc1cc(NC(=O)Cn2c(=O)n(CC(=O)NCCc3ccc(OC)c(OC)c3)c(=O)c3sccc32)cc(OC)c1	none
COc1ccc2nc(NC(=O)Nc3ccccc3OC)sc2c1	none
Cc1cc(/C=C(\C#N)C(=O)N2CCCCC2)cc(C)c1O	none
COc1ccccc1N1CC(C(=O)OCC(=O)Nc2c(C)cccc2C)CC1=O (stereo not given)	none
O=C1c2cccnc2C(Nc2ccccc2Br)N1Cc1ccco1 (stereo not given)	none
Cc1ccc2nc(SCC(=O)Nc3cc(C)on3)c(C)cc2c1	none
O=C(/C(=C\c1ccccc1)c1nc2ccccc2[nH]1)c1ccc(Cl)cc1	none
COc1ccccc1NC(=O)/C(=N/OCc1ccc(F)cc1)C(C)=O	none
CCNc1c(NC(=O)c2cccs2)c(=O)oc2ccccc12	none
NS(=O)(=O)c1ccc(CCNC(=O)COC(=O)/C=C/c2cc(Br)ccc2F)cc1	none
NC(=S)N/N=C/c1ccc(-c2ccc(SC(F)F)cc2)o1	none
NC(=O)C1CCN(CC(=O)Nc2ccc(S(=O)(=O)N3CCOCC3)cc2)CC1	none
CCc1ccc(/C=N\n2cnnc2)cc1	none
COc1ccc(CNc2ncnc3c2[nH]c2cc(OC)c(OC)cc23)cc1	none
N#C/C(=C\c1cccc(Br)c1)C(=O)N1CCCCC1	TDP-43 rescue 13µM
Fc1ccccc1COc1ccc2ccccc2c1CNc1nn[nH]n1	none
Cc1ccc(OCCC(=O)Nc2ccc(F)c(F)c2)cc1	none
Cc1ccc(-c2noc(CN(C)C(=O)c3ccoc3C)n2)cc1	none
CCNC(=S)Nc1ccc(Cl)cc1	none
Cc1ccc(NC(=O)COC(=O)c2ccc(NC(=O)CC#N)cc2)cc1S(=O)(=O)N1CCOCC1	none
C=CCNc1ncnc2c1ncn2[C@H]1CN(Cc2ccc3c(c2)OCO3)C[C@@H](CO)O1	none
CC(=O)Nc1ccc(NC(=O)COC(=O)c2ccc([N+](=O)[O-])o2)cc1	none
CCOC(=O)c1cccc(NC(=O)C2=C(C)C(=O)OC23CCCCC3)c1	none
CC(=O)NCCC(=O)Nc1nc2ccc(Oc3ccccc3)cc2s1	none
O=C(COC(=O)CCSc1ccc(Cl)cc1)Nc1ccc(F)cc1	TDP-43 rescue 11µM
Cc1ccccc1-c1cc2nc(NCCOc3ccccc3)n(C)c(=O)c2s1	none
COC(=O)c1c(NC(=O)CSc2ncnc3ccccc23)sc(C)c1C	none
CC1CCCC(NC(=O)COC(=O)c2ccc([N+](=O)[O-])o2)C1C (stereo not given)	TDP-43 rescue 13µM
NC(=S)N/N=C/c1ccc(-c2ccc(Cl)c(Cl)c2)o1	TDP-43 rescue 11µM
S=C(NCc1ccccc1)NCc1ccc(CNC(=S)NCc2ccccc2)cc1	none
COc1cccc(NC(=O)COC(=O)CCSc2ccccc2)c1	none
CC1=C(C(=O)N2CCN(c3ccccc3)CC2)C2(CCCCC2)OC1=O	none
Cc1cccc(Nc2nnc(SCC(=O)Nc3ccccc3[N+](=O)[O-])s2)c1C	TDP-43 rescue 18µM
O=C(O)c1cc(-c2ccc(/C=N/NC(=S)Nc3ccccc3)o2)ccc1Cl	none
O=C(COC(=O)CCC(=O)c1ccc(Cl)cc1)NCc1ccc(F)cc1	none
C=CCn1c(OCc2ccccc2)n[nH]c1=S	none
CCOC(=O)c1ccc(NC(=O)C2Cc3ccccc3CN2S(=O)(=O)c2ccc(Cl)cc2)cc1 (stereo not given)	none
Cn1c(SCC(=O)NC2CCCC2)nnc1-c1ccco1	none
CC1CCCCC1NC(=O)COC(=O)c1c2c(nc3ccccc13)/C(=C\c1ccco1)CC2 (stereo not given)	none
COc1ccc(NC(=O)COC(=O)CC2CCCC2)cc1	none
CCOc1ccc(NC(=S)NCc2nc3ccccc3[nH]2)cc1	none
O=C(NCCNC(=O)c1ccccc1F)c1ccccn1	none
CCC(C)C(=O)Nc1nc2ccc(OC)cc2s1 (stereo not given)	TDP-43 rescue 11µM
NS(=O)(=O)c1ccc(CCNC(=O)CSc2ncnc3ccccc23)cc1	none
CC(=O)Nc1cccc(-c2ccnc3c2CC(C)(C(=O)Nc2cccnc2)O3)c1 (stereo not given)	none
CCOc1ccc(-n2c(=O)c3sccc3n(CC(=O)NC3CCCCC3)c2=O)cc1	none

Screening data as filed in PubChem BioAssay.
